# Reference: PubChem BioAssay (NCATS)
# Where “and” joins values, the source holds several entries; their conditions need not be identical. Identical values can stand only once. Values without a mark were called inactive. Records with an inconclusive call do not appear. A call without a number means that no potency is given here. Calls of active or inactive are those of the source. Unless noted, calls follow the shape of the dose curve; as a rule, active = well fitted curve in the direction sought with a large enough effect; inconclusive = small, poorly fitted or top-dose-only effect, or another doubt; inactive = no such curve, though single readings can be large; an effect the other way counts as inactive or inconclusive.
# Columns and labels:
# [1] = Cellular Toxicity (caspase-3) BJ (AID 658)
# Outline: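 Luminescent aminoluciferin-substrate cleavage reports caspase 3/7 activity in normal human BJ fibroblasts after 16 hr compound exposure at 37 °C. Normalized to DMSO (basal) and 10 uM staurosporine (100%); AC50 from Hill fit of concentration-response.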
# [2] = Cellular Toxicity (caspase-3) MRC-5 (AID 659);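 also: cells exposed to compound for 16 h at 37 °C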
# Outline: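 Luminescence from caspase-cleaved aminoluciferin substrate (Caspase-Glo 3/7, 1 hr RT) reports caspase 3/7 activity in MRC-5 lung fibroblasts after 16 hr compound exposure. Normalized to DMSO basal and 10 uM staurosporine as 100%; AC50 from Hill fits.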
# [3] = Cell Viability - LYMP2-021 (AID 974);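 also: compound exposure lasts 24 hours at 37 °C; nearly all actives have a fitted effect of over 55% in size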; also: potency is read from the fitted curve at half-maximal effect
# Outline: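 Human lymphoblastoid LYMP2-021 cells, 2500/well in complete medium, treated 24 hours at 37 C. Intracellular ATP by CellTiter-Glo luminescence (30 min, RT); AC50 from Hill fits of concentration-response.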
# [4] = Cell Viability - LYMP2-010 (AID 981); also: nearly all actives have a fitted effect of over 55% in size; also: potency is read from the fitted curve at half-maximal effect
# Outline: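 Human lymphoblastoid LYMP2-010 cells (2500/well) treated 24 h at 37 C in complete medium; viability read as intracellular ATP by CellTiter-Glo luminescence. AC50 from Hill fits of concentration-response data; tetraoctylammonium bromide positive control.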
# [5] = Cell Viability - LYMP2-014 (AID 983); also: nearly all actives have a fitted effect of over 50% in size
# Outline: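 LYMP2-014 human lymphoblastoid cells, 2500/well, treated 24 h at 37 C in complete medium; viability by CellTiter-Glo ATP luminescence after 30 min at room temperature. AC50 from Hill fits of qHTS concentration-response; tetraoctylammonium bromide positive control.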
# [6] = Cell Viability - LYMP2-016 (AID 984); also: nearly all actives have a fitted effect of over 55% in size
# Outline: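 Cells were seeded at 2500 per well and rested 5 hr before a 24 hr compound exposure at 37 C. Viability was then gauged as cellular ATP by luciferase luminescence, with AC50 values fitted to the Hill equation.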
# [7] = qHTS assay for small molecule activators of the p53 signaling pathway (AID 651743; active = well fitted activation curve with a large enough effect in the signal ratio, not every such curve was filed as active; the % refers to the signal ratio); settings: HCT-116 p53RE-bla, beta-lactamase FRET ratio, 16 h; activation: hits give high values
# Outline: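 Cell-based beta-lactamase reporter (p53 response elements, HCT-116 background). After a 5-hour preincubation, cells received compound for 16 hours at 37 C; substrate development ran 2 hours at room temperature.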
# [8] = Cell Viability - N2a (AID 540); settings: N2a mouse neuroblastoma cell viability; activity change, negative = cytotoxicity: at 92.2 µM (top of the series); also: nearly all actives have a fitted effect of over 45% in size
# Outline: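 Mouse neuroblastoma N2a cells, 1500/well, exposed to compounds 40 h at 37 °C in complete medium. Viability measured as cellular ATP by CellTiter-Glo luminescence; AC50 from Hill fits of concentration-response.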
# [9] = Cellular Toxicity (caspase-3) Jurkat (AID 655); settings: Jurkat caspase-3 activation, luminescence; caspase-3 activation: at 92.2 µM (top of the series), DMSO = 0%, tamoxifen = 100%;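 also: cells exposed to compound for 16 h at 37 °C before reading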
# Outline: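 5000 Jurkat cells/well; compound 16 hr, 37 °C; Caspase-Glo 3/7 added, 20 min RT; luminescence read. Norm: DMSO = 0%, tamoxifen 100 uM = 100%. AC50, Hill model.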
# [10] = Cell Viability - LYMP1-003 - Assay at 24 hr (AID 963)
# Outline: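 Human lymphoblastoid LYMP1-003 cells, 2500/well, treated 24 h at 37 C in complete medium. Viability read as intracellular ATP by CellTiter-Glo luminescence after 30 min at room temperature; AC50 from Hill-equation fits of qHTS concentration-response.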
# [11] = Cell Viability - LYMP1-003 - Assay at 40 hr (AID 964); also: nearly all actives have a fitted effect of over 60% in size
# Outline: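 LYMP1-003 human lymphoblastoid cells, 2500/well, preincubated 5 h at 37 C, then treated with compound for 40 h at 37 C. Intracellular ATP read by CellTiter-Glo luminescence after 30 min at room temperature; AC50 from Hill-equation fits.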
# [12] = Cell Viability - LYMP2-004 (AID 966); also: nearly all actives have a fitted effect of over 65% in size
# Outline: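 Lymphoblastoid LYMP2-004 cells, 2500 per well, were preincubated for 5 hr and then treated with compound for 24 h at 37 C in complete medium. Viability was read as cellular ATP by CellTiter-Glo luminescence, and AC50 values were taken from Hill fits to concentration-response data.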
# [13] = Cell Viability - LYMP2-011 (AID 969); also: nearly all actives have a fitted effect of over 60% in size
# Outline: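 2500 cells/well in complete medium, compound-treated 24 h at 37 C. Viability read as intracellular ATP by CellTiter-Glo luminescence after 30 min at room temperature. AC50 from Hill fits of qHTS concentration-response data.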
# [14] = Cell Viability - LYMP2-018 (AID 985); also: nearly all actives have a fitted effect of over 50% in size
# Outline: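 Human lymphoblastoid LYMP2-018 cells, 2500/well, settled 5 hr at 37 C then exposed to compound 24 hr at 37 C; intracellular ATP measured by CellTiter-Glo luminescence. AC50 from Hill-equation concentration-response fits.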
# [15] = Cell Viability - LYMP2-024 (AID 988); also: nearly all actives have a fitted effect of over 60% in size
# Outline: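 Human lymphoblastoid LYMP2-024 cells (2500/well) rested 5 hr, then treated with compound for 24 hr at 37 C in complete medium. Viability was measured as intracellular ATP by CellTiter-Glo luminescence. AC50 values came from Hill-equation fits.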
# [16] = biological target: Peroxisome proliferator-activated receptor delta (Homo sapiens) (UniProt Q03181); experiment: qHTS assay for small molecule agonists of peroxisome proliferator-activated receptor delta signaling (AID 588534; calls by dose curve)
# Outline: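 Cells carrying a PPAR-delta beta-lactamase reporter were treated with compounds for 18 h at 37 °C in agonist mode. CCF4 fluorescence was read after 2 h; EC50 and efficacy from Hill fits.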
# [17] = qHTS assay for small molecule activators of the human pregnane X receptor (PXR) signaling pathway (AID 720659; call rule not given here)
# [18] = MultiTox-Fluor Cytotoxicity Assay - LYMP1-001 - Dead Cells (AID 946)
# Outline: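 Cytotoxicity as increased dead-cell protease fluorescence (bis-AAF-R110, 485/520 nm), read 60 min after MultiTox-Fluor reagent. Human lymphoblastoid line exposed 16 h; Hill-fitted AC50, with DMSO as 0% and 15 uM tetraoctylammonium bromide as 100%.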
# [19] = MultiTox-Fluor Cytotoxicity Assay - LYMP1-003 - Live Cells (AID 962);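 also: cytotoxic hits lower the live-cell protease signal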
# Outline: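 LYMP1-003 lymphoblastoid cells, 2500/well in complete medium, treated 16 h at 37 C; live-cell protease cleavage of GF-AFC read by fluorescence (Ex/Em 405/510) after 60 min reagent; AC50 from Hill fits of concentration-response.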
# [20] = qHTS assay for small molecule agonists of the antioxidant response element (ARE) signaling pathway measured by Nrf2-dependant transcriptional activity (AID 720636; active = well fitted curve in the direction sought with a large enough effect in the repeat runs; an effect the other way counts as inactive or inconclusive)
# Outline: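 Quantitative HTS format in HepG2 cells stably expressing an ARE-luciferase reporter; 16 hr compound treatment at 37 C, luciferase signal detected with ONE-Glo.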
# Sequence of Peroxisome proliferator-activated receptor delta (Homo sapiens) (Q03181 whole entry, looked up): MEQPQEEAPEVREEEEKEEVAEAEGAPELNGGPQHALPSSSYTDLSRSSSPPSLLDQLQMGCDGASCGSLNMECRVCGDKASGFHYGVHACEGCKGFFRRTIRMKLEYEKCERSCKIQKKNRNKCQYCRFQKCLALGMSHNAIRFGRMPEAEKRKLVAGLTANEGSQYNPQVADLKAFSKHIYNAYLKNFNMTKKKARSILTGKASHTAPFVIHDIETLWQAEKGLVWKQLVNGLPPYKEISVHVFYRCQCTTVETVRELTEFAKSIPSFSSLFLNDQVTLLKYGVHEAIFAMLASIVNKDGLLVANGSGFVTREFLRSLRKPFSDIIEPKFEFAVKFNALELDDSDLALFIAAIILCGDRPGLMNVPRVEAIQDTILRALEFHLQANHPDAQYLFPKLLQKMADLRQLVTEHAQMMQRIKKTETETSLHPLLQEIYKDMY
SMILES,outcome [1],outcome [2],Potency [3],Potency [4],Potency [5],Potency [6],activation [7],Potency [8],caspase-3 activation [9] [%],outcome [10],Potency [11],Potency [12],Potency [13],Potency [14],Potency [15],outcome [16],outcome [17],outcome [18],outcome [19],Potency [20]
Cc1ccc(N)c(N)c1,inactive,inactive,31.6 µM (active),12.6 µM (active),inactive,inactive,-0.898%,–,–,–,–,–,–,–,–,–,–,–,–,–
CSSC,inactive,inactive,inactive,inactive,inactive,inactive,-1.71%,inactive,-0.115,inactive,inactive,inactive,inactive,inactive,inactive,inactive,inactive,–,–,–
CC(=O)CCC(C)=O,inactive,inactive,inactive,–,inactive,inactive,0.727%,inactive,–,inactive,inactive,inactive,inactive,inactive,inactive,inactive,inactive,inactive,inactive,inactive
CC(C)(OOC(C)(C)c1ccccc1)c1ccccc1,inactive,inactive,inactive,inactive,–,inactive,-3.14% and -2.07%,–,-0.0747,inactive,inactive,–,inactive,–,inactive,inactive,–,inactive,inactive,inactive
O=S(=O)(Cl)c1ccccc1,inactive,inactive,inactive,inactive,inactive,inactive,–,inactive,0.656,inactive,inactive,inactive,inactive,inactive,–,inactive,inactive,inactive,inactive,inactive
CC(C)C#N,inactive,inactive,inactive,inactive,inactive,inactive,–,inactive,-1.09,inactive,inactive,inactive,inactive,inactive,inactive,inactive,inactive,inactive,inactive,inactive
NNC(N)=S,inactive,inactive,–,inactive,inactive,inactive,-3.14%,inactive,0.589,inactive,inactive,inactive,inactive,inactive,inactive,inactive,inactive,inactive,inactive,inactive
Oc1cc(Cl)ccc1Cl,inactive,inactive,inactive,inactive,inactive,inactive,0.543% and -4%,inactive,–,inactive,inactive,inactive,–,inactive,inactive,inactive,inactive,inactive,inactive,inactive
ClC=CCl,–,–,inactive,inactive,inactive,inactive,-3.46%,inactive,1.45,inactive,inactive,–,inactive,inactive,inactive,inactive,inactive,–,inactive,inactive
O=[N+]([O-])c1ccc(Cl)cc1,inactive,inactive,inactive,inactive,inactive,inactive,0.333% and 2.39%,–,1.25,–,inactive,–,inactive,inactive,inactive,–,inactive,inactive,–,inactive
Nc1ccc(Oc2ccc(N)cc2)cc1,inactive,inactive,inactive,inactive,–,inactive,-4.54% and -10.7%,inactive,3.63,inactive,inactive,inactive,inactive,inactive,inactive,inactive,inactive,inactive,inactive,inactive
ClCC(Cl)CCl,inactive,–,inactive,–,inactive,–,2.35% and -2.96%,–,1.95,inactive,–,inactive,inactive,–,–,inactive,inactive,inactive,inactive,–
CC(Cl)CCl (stereo not given),–,inactive,inactive,inactive,–,–,0.619%,inactive,0.191,inactive,inactive,inactive,inactive,inactive,inactive,inactive,inactive,inactive,–,inactive
C=CC(=O)OCC(C)C,inactive,inactive,inactive,inactive,inactive,inactive,-0.853%,inactive,0.654,–,inactive,inactive,inactive,inactive,inactive,inactive,inactive,inactive,–,inactive
O=[N+]([O-])c1cccc(O)c1,inactive,–,–,inactive,inactive,inactive,-2.9%,–,1.08,–,inactive,–,inactive,–,inactive,inactive,inactive,inactive,inactive,inactive
C=C(C)CCl,inactive,inactive,inactive,inactive,inactive,–,-3.39%,inactive,-0.765,–,–,inactive,inactive,inactive,–,inactive,inactive,inactive,inactive,inactive
COc1ccc(C=O)cc1,–,inactive,inactive,inactive,inactive,inactive,-1.3%,–,-0.692,inactive,inactive,inactive,inactive,inactive,inactive,inactive,inactive,inactive,inactive,inactive
